From PubChem BioAssay (NCATS) come the findings set out here.

Results filed as inconclusive are left out. Values without a mark were called inactive. Calls of active or inactive are those of the source. Calls come from the whole dose curve; as a rule, active = well fitted inhibition curve with a large enough effect; inconclusive = small, poorly fitted or top-dose-only effect; inactive = flat fitted curve, though single readings scatter.
% is set by controls: 0 for no effect and ±100 for the full control effect; potency is the fitted concentration of half-maximal effect.

This test in a line: Primary qHTS for inhibitors of nuclear receptor binding SET domain protein 2 (NSD2) in an isogenic RCH-ACV NSD2 p.E1099K mutant (9B) (AID 1645876). Note: nearly all actives have a fitted effect of over 70% in size. The conditions noted are these: RCH-ACV (leukaemia line) NSD2 E1099K (9B) viability, CellTiter-Glo, 72 h; series mostly up to 44.9 µM; activity change, negative = viability loss: at the top concentration. In general terms: In qHTS, concentration-response curves come from the screen itself.
Take `CN(C)[C@@H]1C(=O)C(C(N)=O)=C(O)[C@@]2(O)C(=O)C3=C(O)c4c(O)ccc(Cl)c4[C@@](C)(O)C3C[C@@H]12` (stereo partly drawn): the “activity change, negative = viability loss” value is -11.7%. Take `CC(C)[C@H](NC(=O)c1nn(Cc2ccc(F)cc2)c2ccccc12)C(N)=O`: the “activity change, negative = viability loss” value is -14.6%. `COC1CCCC(C)OC(=O)Cc2cc(O)cc(O)c2C(=O)C1` (stereo not drawn): the Potency was 2.84 µM (active). With `CN1CCCCC1Cn1cc(C(=O)c2cc([N+](=O)[O-])ccc2I)c2ccccc21` (stereo not drawn), the “activity change, negative = viability loss” value was -21.5%.

`COc1cc(C(=O)N2CC[C@@H](O)[C@@H](N)C2)cc2nc(-c3cc4ccccc4n3CC3CC3)n(C)c12`: the Potency is 20.9 µM (active). With `C=C1C(=O)CC2OC2(C)CC2OC(=O)C(=C)C2C(O)C1OC(=O)/C(C)=C\C` (stereo not drawn), the Potency was 2.26 µM (active). Take `CC12CCC3C(C1)c1c(cc(O)c(C(=O)c4ccccc4)c1OC3(C)C)O2` (stereo not drawn): the “activity change, negative = viability loss” value is -15.9%.

`C#C[C@]1(O)CC[C@H]2[C@@H]3CC[C@H]4Cc5nc6nc7ccccc7n6cc5C[C@]4(C)[C@H]3CC[C@@]21C`: the Potency is 12.9 µM (active). `CC(C)[C@H]1OC(=O)[C@H](Cc2ccccc2)N(C)C(=O)[C@@H](C(C)C)OC(=O)[C@H](Cc2ccccc2)N(C)C(=O)[C@@H](C(C)C)OC(=O)[C@H](Cc2ccccc2)N(C)C1=O`: the Potency is 6.82 µM (active).

As for `CCC1C2CC3C4N(C)c5ccccc5C45CC(C2C5O)N3C1O` (stereo not drawn), the “activity change, negative = viability loss” value is -6.59%.

Turning to `COc1cc(O)c2c(c1)CCC[C@@H](O)[C@H](O)C(=O)/C=C\C[C@H](C)OC2=O`, the Potency is 8.01 µM (active). As for `CCCCCCC1C(=O)O[C@H](C)[C@H](NC(=O)c2cccc(NC=O)c2O)C(=O)O[C@@H](C)[C@@H]1OC(=O)CC(C)C` (stereo partly drawn), the Potency is 0.0115 µM (active). As to `C[C@@H]1O[C@@H](OC2CCC3(C=O)C(CCC4C3CCC3(C)C(C5=CC(=O)OC5)C(O)CC43O)C2)[C@H](O)[C@H](O)[C@H]1O[C@@H]1O[C@H](CO)[C@@H](O)[C@H](O)[C@H]1O` (stereo partly drawn), the Potency is 2.42 µM (active). Consider `C=C(C)C(=O)O[C@H]1[C@@H]2[C@H](C)C(=O)O[C@@H]2C[C@@H](C)[C@@H]2C=CC(=O)[C@]21C`, for which the Potency is 2.01 µM (active). `CCN1C[C@]2(COC)CC[C@H](O)[C@@]34C5C[C@@H]6[C@@H](OC)C[C@@](OC(C)=O)(C5[C@@H]6OC(C)=O)[C@H]([C@H](OC)C23)[C@@H]14` (stereo partly drawn): the “activity change, negative = viability loss” value was -13.8% [at 17.3 µM]. Consider `CC(=O)O[C@H]1C[C@]2(O)[C@@H]3CC[C@@H]4C[C@@H](O)CC[C@]4(C)[C@H]3CC[C@]2(C)[C@H]1c1ccc(=O)oc1`, for which the Potency was 0.0459 µM (active). With `COC1CC(O[C@H]2CC[C@@]3(C)C(CCC4C3CC[C@]3(C)C(C5=CC(=O)OC5)CCC43O)C2)OC(C)C1OC1OC(COC2OC(CO)C(O)C(O)C2O)C(O)C(O)C1O` (stereo partly drawn), the Potency was 0.975 µM (active). On the same count and under the same terms, the figure for `C=C(C)[C@@]12O[C@@H]1[C@@]1(C)C(=CC2=O)CC[C@@H](OC(C)=O)[C@@H]1C` is 4.59 µM (active). Take `CN1Cc2c(ccc3c2OCO3)[C@@H]2[C@H]1c1cc3c(cc1C[C@@H]2O)OCO3`: the Potency was 2.84 µM (active). On to `CC1=CC2OC3CC(O)[C@](C)([C@@]2(C)C(O)C1=O)[C@]31CO1` (stereo partly drawn), for which the Potency is 5.15 µM (active). As to `CC[C@H](O)[C@@H](C)[C@H]1O[C@@H]1C[C@H](C)/C=C/C=C(\C)[C@H]1OC(=O)C[C@H](O)CC[C@@](C)(O)[C@@H](OC(C)=O)/C=C/[C@@H]1C`, the Potency is 0.0058 µM (active). Regarding `COC(=O)C12C(=O)C(C)(O)C(=O)C1(C)C(C)=CC1C34CCC(OC3=O)C(C)(C)C4CCC12C` (stereo not drawn), the “activity change, negative = viability loss” value was -18.3% [at 17.3 µM].

With `Cc1ccc2c(c1)[C@H]1CN(C)CC[C@H]1N2C(=O)CSc1nnnn1-c1ccc(Cl)cc1`, the “activity change, negative = viability loss” value was -18.3%. Consider `Fc1cc(F)c2c(c1)C1C=CCC1C(c1cccnc1)N2` (stereo not drawn), for which the Potency was 8.17 µM (active). Turning to `CCCN(CCC)[C@@H]1CCc2ccc3[nH]c(C#N)cc3c2C1`, the “activity change, negative = viability loss” value is -13.9%. Take `C[C@]12CC[C@H](O)C[C@@H]1CC[C@@H]1[C@@H]2CC[C@]2(C)[C@@H](C3=CC(=O)OC3)CC[C@]12O`: the Potency was 2.84 µM (active). As for `CC1=CC(=O)[C@@H](O)[C@@]2(C)C1C[C@H]1OC(=O)[C@H](O)[C@@]3(O)[C@@H](C)[C@@H](O)[C@H](O)C2[C@@]13C` (stereo partly drawn), the Potency was 1.27 µM (active).

In the case of `c1ccc([C@@H]2C[C@H]2NC2CCNCC2)cc1`, the “activity change, negative = viability loss” value was -28%.
